From PubChem BioAssay AID1159580 (chemical genetic matrix, 2015)
The whole screen tested about 5,500 compounds, of which about 2,000 (36%) were called active. Roughly 18% stayed inconclusive and do not appear here. No stated cut-off is given here; in the data, active means normalized growth mostly below about 0.91 (no sharp cut-off); inconclusive means no clear call, values can overlap the other calls; inactive means mostly above about 0.92. Some of the results follow.

Assay: chemical genetic growth profiling, strain panel (AID 1159580);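 further: tested at 20 µM; growth read once vehicle control cultures reached saturation at 30 °C; 1 = growth at the plate median or of vehicle wells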
Conditions: growth OD

Measured: normalized growth

C[C@]12CCC(=O)C=C1CCC1C2CC[C@@]2(C)C1CC[C@@H]2O (some centres not stated)
inactive: S. cerevisiae deletion strains, locus YJR075W, strain HOC1, stronger effect = lower value 0.996 | S. cerevisiae deletion strains, locus YKL009W, strain mrt4, stronger effect = lower value 0.957 | S. cerevisiae deletion strains, locus YKL068W, stronger effect = lower value 1.03 | S. cerevisiae deletion strains, locus YKL085W, strain MDH1 (second series), stronger effect = lower value 1.01 | S. cerevisiae deletion strains, locus YKL085W, strain MDH1, stronger effect = lower value 1.01 | S. cerevisiae deletion strains, locus YKL160W, strain elf1, stronger effect = lower value 0.994 | S. cerevisiae deletion strains, locus YKL190W, strain CNB1, stronger effect = lower value 1.03 | S. cerevisiae deletion strains, locus YKR001C, strain vps1, stronger effect = lower value 1.03 | S. cerevisiae deletion strains, locus YKR026C, strain gcn3, stronger effect = lower value 1 | S. cerevisiae deletion strains, locus YKR091W, strain srl3, stronger effect = lower value 0.991 | S. cerevisiae deletion strains, locus YLL001W, strain dnm1, stronger effect = lower value 1 | S. cerevisiae deletion strains, locus YLL026W, stronger effect = lower value 0.992 | S. cerevisiae deletion strains, locus YLL041C, strain sdh2, stronger effect = lower value 0.99 | S. cerevisiae deletion strains, locus YLR027C, strain aat2, stronger effect = lower value 1 | S. cerevisiae deletion strains, locus YLR039C, strain RIC1, stronger effect = lower value 1.17 | S. cerevisiae deletion strains, locus YLR058C, strain SHM2, stronger effect = lower value 1.02 | S. cerevisiae deletion strains, locus YLR102C, strain apc9, stronger effect = lower value 1.03 | S. cerevisiae deletion strains, locus YLR113W, strain HOG1, stronger effect = lower value 0.99 | S. cerevisiae deletion strains, locus YLR221C, strain rsa3, stronger effect = lower value 0.988 | S. cerevisiae deletion strains, locus YLR258W, strain gsy2, stronger effect = lower value 0.993 | S. cerevisiae deletion strains, locus YLR262C, strain YPT6 (second series), stronger effect = lower value 0.98 | S. cerevisiae deletion strains, locus YLR262C, strain YPT6, stronger effect = lower value 1.18 | S. cerevisiae deletion strains, locus YLR268W, strain sec22, stronger effect = lower value 1.01 | S. cerevisiae deletion strains, locus YLR320W, strain mms22, stronger effect = lower value 0.946 | S. cerevisiae deletion strains, locus YLR330W, strain CHS5, stronger effect = lower value 1.02 | S. cerevisiae deletion strains, locus YLR342W, strain FKS1 (second series), stronger effect = lower value 0.983 | S. cerevisiae deletion strains, locus YLR342W, strain FKS1, stronger effect = lower value 0.985 | S. cerevisiae deletion strains, locus YLR357W, strain rsc2, stronger effect = lower value 1.02 | S. cerevisiae deletion strains, locus YLR370C, strain arc18, stronger effect = lower value 0.988 | S. cerevisiae deletion strains, locus YLR371W, strain rom2, stronger effect = lower value 1.02 | S. cerevisiae deletion strains, locus YLR384C, strain iki3, stronger effect = lower value 1 | S. cerevisiae deletion strains, locus YLR418C, strain cdc73, stronger effect = lower value 1.02 | S. cerevisiae deletion strains, locus YML016C, strain PPZ1, stronger effect = lower value 1.02 | S. cerevisiae deletion strains, locus YML032C, strain rad52, stronger effect = lower value 1.02 | S. cerevisiae deletion strains, locus YML120C, strain ndi1, stronger effect = lower value 0.981 | S. cerevisiae deletion strains, locus YML124C, strain tub3, stronger effect = lower value 1.03 | S. cerevisiae deletion strains, locus YMR058W, strain fet3, stronger effect = lower value 0.993 | S. cerevisiae deletion strains, locus YMR078C, strain ctf18, stronger effect = lower value 1.03 | S. cerevisiae deletion strains, locus YMR125W, strain sto1, stronger effect = lower value 0.99 | S. cerevisiae deletion strains, locus YMR129W, stronger effect = lower value 0.993 | S. cerevisiae deletion strains, locus YMR205C, strain PFK2, stronger effect = lower value 0.936 | S. cerevisiae deletion strains, locus YMR223W, strain ubp8, stronger effect = lower value 1.01 | S. cerevisiae deletion strains, locus YMR231W, strain pep5, stronger effect = lower value 0.999 | S. cerevisiae deletion strains, locus YMR263W, strain SAP30, stronger effect = lower value 1.04 | S. cerevisiae deletion strains, locus YMR307W, strain GAS1, stronger effect = lower value 1.23 | S. cerevisiae deletion strains, locus YNL067W, strain RPL9B, stronger effect = lower value 0.993 | S. cerevisiae deletion strains, locus YNL071W, strain lat1, stronger effect = lower value 0.976 | S. cerevisiae deletion strains, locus YNL128W, strain TEP1, stronger effect = lower value 1.02 | S. cerevisiae deletion strains, locus YNL153C, strain GIM3, stronger effect = lower value 1.02 | S. cerevisiae deletion strains, locus YNL183C, strain NPR1, stronger effect = lower value 0.988 | S. cerevisiae deletion strains, locus YNL209W, strain ssb2, stronger effect = lower value 1.01 | S. cerevisiae deletion strains, locus YNL233W, strain BNI4, stronger effect = lower value 1.04 | S. cerevisiae deletion strains, locus YNL248C, strain rpa49, stronger effect = lower value 1 | S. cerevisiae deletion strains, locus YNL250W, strain rad50, stronger effect = lower value 1.05 | S. cerevisiae deletion strains, locus YNL271C, strain bni1, stronger effect = lower value 1.02 | S. cerevisiae deletion strains, locus YNL298W, strain CLA4, stronger effect = lower value 1 | S. cerevisiae deletion strains, locus YNL307C, strain MCK1, stronger effect = lower value 0.989 | S. cerevisiae deletion strains, locus YNL322C, strain KRE1 (second series), stronger effect = lower value 0.993 | S. cerevisiae deletion strains, locus YNL322C, strain KRE1, stronger effect = lower value 1.02 | S. cerevisiae deletion strains, locus YNR049C, strain mso1, stronger effect = lower value 0.982 | S. cerevisiae deletion strains, locus YNR052C, strain pop2, stronger effect = lower value 0.989 | S. cerevisiae deletion strains, locus YOL006C, strain TOP1, stronger effect = lower value 0.971 | S. cerevisiae deletion strains, locus YOL012C, strain htz1 1.89 | S. cerevisiae deletion strains, locus YOL147C, strain pex11, stronger effect = lower value 1.03 | S. cerevisiae deletion strains, locus YOR001W, strain rrp6, stronger effect = lower value 0.995 | S. cerevisiae deletion strains, locus YOR061W, strain CKA2, stronger effect = lower value 1.02 | S. cerevisiae deletion strains, locus YOR069W, strain VPS5, stronger effect = lower value 1.01 | S. cerevisiae deletion strains, locus YOR070C, strain gyp1, stronger effect = lower value 0.988 | S. cerevisiae deletion strains, locus YOR080W, strain dia2, stronger effect = lower value 0.983 | S. cerevisiae deletion strains, locus YOR083W, strain WHI5, stronger effect = lower value 0.983 | S. cerevisiae deletion strains, locus YOR106W, strain vam3, stronger effect = lower value 0.96 | S. cerevisiae deletion strains, locus YOR136W, strain idh2, stronger effect = lower value 1.04 | S. cerevisiae deletion strains, locus YOR144C, strain elg1, stronger effect = lower value 1.03 | S. cerevisiae deletion strains, locus YOR184W, strain ser1, stronger effect = lower value 0.98 | S. cerevisiae deletion strains, locus YOR231W, strain MKK1, stronger effect = lower value 0.99 | S. cerevisiae deletion strains, locus YOR265W, strain rbl2, stronger effect = lower value 0.989 | S. cerevisiae deletion strains, locus YOR270C, strain vph1, stronger effect = lower value 0.936 | S. cerevisiae deletion strains, locus YOR290C, strain snf2, stronger effect = lower value 0.967 | S. cerevisiae deletion strains, locus YOR316C, strain cot1, stronger effect = lower value 1.03 | S. cerevisiae deletion strains, locus YPL051W, strain arl3, stronger effect = lower value 1 | S. cerevisiae deletion strains, locus YPL055C, strain LGE1, stronger effect = lower value 1.07 | S. cerevisiae deletion strains, locus YPL078C, strain atp4, stronger effect = lower value 0.997 | S. cerevisiae deletion strains, locus YPL106C, strain sse1, stronger effect = lower value 1.05 | S. cerevisiae deletion strains, locus YPL240C, strain hsp82, stronger effect = lower value 0.978 | S. cerevisiae deletion strains, locus YPL241C, strain CIN2, stronger effect = lower value 1.03 | S. cerevisiae deletion strains, locus YPL256C, strain CLN2, stronger effect = lower value 1.06 | S. cerevisiae deletion strains, locus YPR119W, strain clb2, stronger effect = lower value 1.02 | S. cerevisiae deletion strains, locus YPR141C, strain kar3, stronger effect = lower value 1.04 | S. cerevisiae deletion strains, locus YPR163C, strain tif3, stronger effect = lower value 1.04 | S. cerevisiae deletion strains, locus YPR167C, strain met16, stronger effect = lower value 1.03 | S. cerevisiae deletion strains, strain wtn01, stronger effect = lower value 0.989 | S. cerevisiae strains, strain wild type, stronger effect = lower value 1.01
